# DT40 TDP1 CPT = growth inhibition of DT40 Tdp1-/-;hTDP1 cells with camptothecin (screen for TDP1 inhibitors). chicken DT40 Tdp1-/-;hTDP1 cells + 20 nM CPT, ATP luminescence, 48 h. Potency, µM (titrated, usually from 46.2 µM), without a hit: top-dose activity change, negative = growth inhibition, most hits filed as inhibitors. actives 12% (n = 420,000); note: % is set by controls: 0 for no effect and ±100 for the full control effect; nearly all actives have a fitted effect of over 55% in size
#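 Chicken DT40 Tdp1-/- cells stably complemented with human TDP1 were seeded at 400 cells/well in medium containing 20 nM camptothecin, exposed to pin-transferred compounds, and grown at 37 °C for at least 48 hr. Viability was read as ATP luminescence.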
# HT1080 IDH1KD tx = toxicity to HT-1080 IDH1 knockdown cells (counter line); HT-1080 IDH1 knockdown viability, ATP luminescence, 48 h; Potency, µM (titrated, usually from 46.1 µM), inactives show at the highest dose activity, negative = toxicity, usual class: cytotoxic; actives 2% (n = 360,000); AID 686971;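 note: 0% = DMSO wells and -100% = cell-free medium wells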
#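 After a 2 h attachment period, IDH1KD HT-1080 cells took pin-transferred compound for 48 h at 37 °C; ATP-based luminescence after 10 min room-temperature reagent incubation reported viability.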
# TDP1 cell noCPT = qHTS for Inhibitors of human tyrosyl-DNA phosphodiesterase 1 (TDP1): qHTS in cells in absence of CPT; Potency, µM (titrated, usually from 46.2 µM), inactives show top-dose activity change, negative = growth inhibition, hits mostly inhibitors; actives 15% (n = 420,000); DT40 Tdp1-/- hTDP1 cells, no CPT, ATP luminescence, 48 h; note: % is set by controls: 0 for no effect and ±100 for the full control effect; nearly all actives have a fitted effect of over 55% in size
#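 Camptothecin absent (DMSO only). Human TDP1-complemented DT40 knockout cells, 400 cells/well, 37 °C for minimum 48 hr; ATP measured via CellTiter-Glo, 30 min dark incubation, luminescence.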
# HepG2 tox = counter-screen for TGF-b inhibitors: cytotoxicity in HepG2 cells; HepG2 CAGA-GFP viability, ATP luminescence, 18 h; Potency, µM (top dose mostly 46.1 µM), without a hit: at the highest dose activity change, negative = cytotoxicity, usual class: cytotoxic; actives 0.76% (n = 410,000); AID 588856
#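 HepG2 CAGA-GFP cells (1000/well, DMEM with 1% FBS) received compound, then TGF-beta at 500 pg/mL final, and were incubated 18 hours at 37 degrees C. Viability was read by CellTiter-Glo luminescence. Media-only wells were set as complete cell-killing and DMSO as no toxicity.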
# TGFb SMAD3 inh = blocks TGF-b signaling | HepG2 CAGA-GFP TGF-b/SMAD3 reporter, GFP fluorescence, 18 h; TGF-beta stimulated, 500 pg/mL final | Potency, µM (top dose mostly 46.1 µM), without a hit: at the top dose activity, negative = inhibition, usual class: inhibitors | actives 1.2% (n = 410,000) | AID 588855; note: % is set by controls: 0 for no effect and ±100 for the full control effect; nearly all actives have a fitted effect of over 65% in size
#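 HEPG2 CAGA-GFP cells (1000/well, DMEM with 1% FBS) were pre-incubated 2 h at 37 degrees C, given compound by pin tool, then stimulated with TGF-beta at 500 pg/mL final for 18 h before per-cell GFP fluorescence imaging.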
# HT1080-NT tox = kills 2HG-producing HT-1080-NT fibrosarcoma cells | HT-1080-NT fibrosarcoma viability, CellTiter-Glo ATP luminescence, 48 h | Potency, µM (highest dose often 46.1 µM), without a hit: at the highest dose activity, negative = less viability, actives largely listed as cytotoxic | actives 1.6% (n = 360,000);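 note: NT is the 2HG producing partner of a matched IDH1 knockdown line; 0% = DMSO-treated cells and -100% = media-only wells without cells; nearly all actives have a fitted effect of over 55% in size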
#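 Toxicity toward the 2HG-producing NT line was scored as %Activity, normalised to DMSO and no-cell wells, from CellTiter-Glo luminescence after 48 hours' treatment.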
# * marks the source's active call; other numbers are inactive results; ? = inconclusive; nt = no result given; [ ] = another dose, or the depositor's remark. Sampled rows, rich in hits. Any-hit rate of the full collection: about 17%. Calls come from the whole dose curve; as a rule, active = well fitted curve in the direction sought with a large enough effect; inconclusive = small, poorly fitted or top-dose-only effect, or another doubt; inactive = no such curve, though single readings can be large; an effect the other way counts as inactive or inconclusive. Potency is the fitted concentration of half-maximal effect.
SMILES,DT40 TDP1 CPT,HT1080 IDH1KD tx,TDP1 cell noCPT,HepG2 tox,TGFb SMAD3 inh,HT1080-NT tox
O=c1n(Cc2ccc([N+](=O)[O-])cc2)c2ccccc2c2nc(-c3ccccc3)nn12,7.3µM*,nt,?,-9%,19%,nt
COc1ccccc1OCC(=O)Nc1cccc(S(=O)(=O)NC2=NCCCCC2)c1,-24%,4%,-28%,2%,-6%,-1%
C[C@@H]1CN([C@@H](C)CO)S(=O)(=O)c2ccc(Br)cc2O[C@H]1CN(C)C(=O)c1ccccc1,?,9%,?,-2%,-14%,-1%
Oc1ccc(Nc2nc(-c3ccccc3F)nc3ccccc23)cc1,-17%,-3%,-21%,-13%,2%,-10%
Cc1cc(C)n2c(NC3CCCC3)c(-c3cccnc3)nc2n1,-8%,8%,-15%,nt,nt,7%
CN(CC(=O)Nc1cccc(F)c1)C(=O)c1ccc(N2CCOCC2)c([N+](=O)[O-])c1,?,-11%,?,-26%,-19%,0%
COC(=O)C1=C(C)N(Cc2ccc(OC)cc2)C(=O)/C1=C\c1ccco1,26µM*,-18%,16µM*,1%,25%,-12%
Cc1ccc(-c2nc(CS(=O)(=O)CC(=O)N3CCCCCC3)c(C)o2)cc1,?,-8%,?,-33%,-33%,-7%
CC(C)Cn1c(N)c(C(=O)COC(=O)CC23CC4CC(CC(C4)C2)C3)c(=O)n(C)c1=O,7.3µM*,?,7.3µM*,-3%,0%,?
CC[C@H]1C(=O)[C@@H](Cc2ccccc2)[C@@H]2CCN3C(=O)CCC[C@H]1[C@H]23,-12%,11%,1%,10%,19%,15%
COc1ccccc1NC(=O)CN(Cc1ccco1)C(=O)c1cncc(Br)c1,-20%,-7%,-31%,4%,-20%,0%
CC(=O)NC12CC3CC(C1)CC(C(=O)Nc1cccc(S(=O)(=O)N4CCCCCC4)c1)(C3)C2,?,8%,?,1%,-8%,4%
COc1ccc(/C=N/Nc2cc(C)nc3ccc(Br)cc23)cc1,?,21µM*,8.2µM*,6.3µM*,11µM*,7.3µM*
COc1ccccc1/C=C/c1ccc2ccccc2n1,?,nt,16µM*,-31%,-12%,nt
CCOc1ccc(S(=O)(=O)N(CC(=O)NCCSCc2ccccc2)c2ccccc2)cc1,-24%,nt,-2%,0%,-17%,nt
COc1ccccc1NS(=O)(=O)c1cc(NC(=O)c2[nH]c(C)c(C(C)=O)c2C)ccc1N1CCOCC1,7.3µM*,-18%,2.9µM*,-13%,-16%,-27%
CC(=O)Nc1cccc(NC(=O)Nc2cccc(Cl)c2C)c1,-7%,-4%,-23%,-22%,-24%,-10%
C=C(C)Cn1c(N2CCC(Cc3ccccc3)CC2)nc2c1c(=O)[nH]c(=O)n2C,?,?,?,-3%,-59%,?
O=C1C(=O)N(CCN2CCOCC2)C(c2ccccn2)/C1=C(/O)c1ccc(F)cc1 (stereo unspecified),?,8%,23µM*,-57%,0%,10%
CCOc1ccc(NC(=O)COc2ccc(S(=O)(=O)NC3CCCCC3)cc2)cc1,?,nt,?,-6%,-25%,nt
COc1ccc(CCN2C(=S)N(C)C(=O)C2CC(=O)Nc2ccc(OC)cc2)cc1 (stereo unspecified),12µM*,?,?,-11%,-27%,-17%
CCCN1CCc2[nH]c(=S)[nH]c(=O)c2C1,-1%,11%,-33%,8%,15%,5%
CS(=O)(=O)c1ccc(-c2csc(C(O)(c3ccccc3)C(F)(F)F)n2)cc1 (stereo unspecified),?,0%,?,-8%,-27%,-7%
O=c1c(-c2cc(F)cc(F)c2)nc2cnc(N3CCOCC3)nc2n1-c1ccccc1,5%,nt,-5%,nt,nt,nt
O=C(COc1ccccc1)NCc1nnc2c3ccccc3c(-c3ccccc3)nn12,?,-8%,?,-17%,?,-15%
SMILES,DT40 TDP1 CPT,HT1080 IDH1KD tx,TDP1 cell noCPT,HepG2 tox,TGFb SMAD3 inh,HT1080-NT tox
Cc1ccc(-n2c(=O)c3c(C)c(C(=O)N(C)C)sc3n(CC(=O)N(C)c3ccccc3)c2=O)cc1C,-27%,nt,-26%,-13%,0%,nt
COc1ccccc1CCNC(=O)CNC(=O)Cc1cccc2ccccc12,?,3%,?,7%,1%,-17%
O=C(Nc1nc2c(s1)CCCC2)c1ccc2ncsc2c1,16µM*,-3%,?,-26%,-18%,?
CC1CCN(c2ccccc2NC(=O)c2ccc(Br)o2)CC1,16µM*,?,?,-17%,?,-15%
CC1CCN(S(=O)(=O)c2nnc(NC(=O)c3cccc(Br)c3)s2)CC1,?,nt,?,-37%,4.5µM*,nt
COc1cc(OC)c(NS(=O)(=O)c2cc(C(=O)OC(C)C(=O)NC3CC3)c(Cl)cc2Cl)cc1Cl (stereo unspecified),18µM*,7%,23µM*,8%,-1%,2%
COC(=O)c1cccc(-n2sc3ccccc3c2=O)c1,2.1µM*,-18%,3.3µM*,-34%,?,-21%
Cc1sc2ncn(CC(=O)N3CCN(c4cccc(Cl)c4)CC3)c(=O)c2c1S(=O)(=O)N1CCC(C)CC1,?,nt,23µM*,-23%,?,nt
O=C(c1ccccc1)c1cc(Cl)ccc1N1C(=O)C=CC1=O,2.3µM*,23µM*,1.2µM*,-88%,?,18µM*
COc1cc(/C=N/NC(=O)c2ccc(C)nc2)cc([N+](=O)[O-])c1O,20%,17%,-12%,3%,10%,13%
CCCCCCOc1ccc(OC(=O)c2ccncc2)cc1,13µM*,16µM*,23µM*,0%,17%,?

# Screening results deposited in PubChem BioAssay by National Center for Advancing Translational Sciences (NCATS).
